Assay outcomes: PubChem BioAssay, National Center for Advancing Translational Sciences (NCATS)
GALK inhibitor – blocks human galactokinase activity; P51570; Purified GALK, Kinase-Glo residual ATP luminescence; Potency, µM (highest dose often 57.5 µM), without a hit: at the highest dose activity change, negative = inhibition, usual class: inhibitors; 0.007% of 270,000 active; also: potency is read from the fitted curve at half-maximal effect
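Compounds were pin-transferred into ATP buffer (35 uM final), then GALK plus galactose (5 nM, 100 uM final) was added. After 1 h at room temperature, Kinase-Glo Plus was added and luminescence read after 10 min.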
TrxR1 substrate – substrates of rat thioredoxin reductase 1; O89049; purified TrxR1 substrate turnover, NADPH consumption readout; Potency, µM (series often up to 114 µM), for the others: at the top dose activity change, negative = substrate turnover; 0.01% of 390,000 active; AID 588456; also: potency is read from the fitted curve at half-maximal effect; nearly all actives have a fitted effect of over 50% in size
Target sequence (O89049 whole entry, looked up): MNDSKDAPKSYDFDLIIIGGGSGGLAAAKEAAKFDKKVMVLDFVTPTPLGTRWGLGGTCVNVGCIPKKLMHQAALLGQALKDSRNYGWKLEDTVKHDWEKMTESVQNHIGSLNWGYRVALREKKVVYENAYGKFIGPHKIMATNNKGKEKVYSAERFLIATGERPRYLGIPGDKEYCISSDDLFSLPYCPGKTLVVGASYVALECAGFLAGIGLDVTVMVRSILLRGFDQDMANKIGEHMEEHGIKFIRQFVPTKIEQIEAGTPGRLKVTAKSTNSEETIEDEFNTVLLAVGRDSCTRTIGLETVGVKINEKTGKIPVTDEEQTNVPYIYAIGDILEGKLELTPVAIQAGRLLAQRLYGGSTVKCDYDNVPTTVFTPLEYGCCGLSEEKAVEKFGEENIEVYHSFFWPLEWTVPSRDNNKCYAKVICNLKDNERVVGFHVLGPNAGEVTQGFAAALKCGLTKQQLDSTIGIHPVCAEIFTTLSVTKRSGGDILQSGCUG
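Rat TrxR1, dispensed at 90 nM, was prereduced with 400 uM NADPH (final) for 5 min at ~22 deg C, then incubated with compound 15 min before 400 uM selenite. A first-read NADPH fluorescence drop versus no-compound background flagged substrates.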
FBPA coupling cs – inhibits coupling enzyme system, counter-screen for aldolase hits | coupling enzyme system counterscreen, AmpLite Red fluorescence | activity change, negative = inhibition, % at 58.2 µM, hits read low | 0.67% of 290,000 active | AID 2472; in the data active = activity change below about -30%
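Counterscreen of the coupled detection system alone, without aldolase: glyceraldehyde-3-phosphate coupling enzymes plus AmpLite Red readout. Compounds at 57.5 uM final, 10 min RT preincubation, 20 min RT reaction, fluorescence 525/598 nm.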
VP16 counter – Gal4-VP16 reporter inhibition counter-screen | Potency, µM (doses to about 53.6 µM), for inactives: at the top dose activity, negative = inhibition, most hits filed as inhibitors | 3.5% of 310,000 active | Drosophila S2 Gal4-VP16 UAS-luciferase, luminescence, 20 h;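 also: Gal4-VP16 expression switched on by copper sulfate through the metallothionein promoter; potency is read from the fitted curve at half-maximal effect; nearly all actives have a fitted effect of over 50% in size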
RORgamma inh – inhibitors of mouse ROR gamma transcriptional activity; Potency, µM (titrated, usually from 53.6 µM), for the others: at the top dose activity change, negative = inhibition, hits mostly inhibitors; 5.4% of 310,000 active; P51450; Drosophila S2 Gal4-RORgamma UAS-luciferase reporter, 20 h; also: potency is read from the fitted curve at half-maximal effect; nearly all actives have a fitted effect of over 60% in size
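Drosophila S2 cells stably expressing Gal4-DBD/mouse RORγ fusion under metallothionein promoter plus UAS-luciferase; compound 1 h, then 700 uM CuSO4 induction for 20 h at ambient temperature; inhibition read as reduced luminescence.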
TrxR1 inh – blocks rat thioredoxin reductase 1 | O89049 | recombinant rTrxR1, NADPH fluorescence consumption, selenite substrate | Potency, µM (series often up to 114 µM), for the others: at the top dose activity change, negative = inhibition, hits mostly inhibitors | 1% of 390,000 active | AID 588453; also: potency is read from the fitted curve at half-maximal effect; nearly all actives have a fitted effect of over 65% in size
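Rat TrxR1 (90 nM in the dispensed reagent) was pre-reduced with 400 uM NADPH for 5 min at room temperature, then incubated with compound for 15 min. After 400 uM selenite was added, NADPH fluorescence (Ex 340/Em 450 nm) was followed for 8 min.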
Starred values were filed as active, the others as inactive; ? = inconclusive; · = no result shown; ! = not active in a repeat; [ ] = remark or other dose. Shown are actives, neighbours in structure and some others; about 5.9% of the full set was active somewhere. Unless noted, calls follow the shape of the dose curve; as a rule, active = well fitted curve in the direction sought with a large enough effect; inconclusive = small, poorly fitted or top-dose-only effect, or another doubt; inactive = no such curve, though single readings can be large; an effect the other way counts as inactive or inconclusive. % is scaled to controls: 0 for no effect and ±100 for the full control effect.

SMILES	GALK inhibitor	TrxR1 substrate	FBPA coupling cs	VP16 counter	RORgamma inh	TrxR1 inh
CC(C)(C)/C(O)=C/c1nc2cc(Cl)ccc2oc1=O	-3.2%	-8.0%	-0.3	-0.2%	-35.8%	-11.3%
Cc1nc2c(-c3ccc(Cl)cc3)c(C)[nH]n2c(=O)c1Cc1ccccc1	0.4%	4.8%[57.1 µM]	-1.6	?	1.41µM*	3.9%[57.1 µM]
O=C(O)c1ccc(N/N=C/c2cc(Br)cs2)cc1	8.6%	-10.5%	2.7	1µM*	6.31µM*	0.3%[57.1 µM]
CC(=O)N1CCc2cc(S(=O)(=O)CCC(=O)NCc3ccc(C)o3)ccc21	0.6%	7.6%	-0.2	-1.3%	-14.6%	50.1µM*
O=[N+]([O-])c1cc(S(=O)(=O)C(F)(F)F)ccc1Sc1nc2ccccc2[nH]1	1.2%	-12.6%	-0.1	?	?	8.91µM*
COc1ccc2c(CCNC(=O)Nc3ccccc3)c[nH]c2c1	0.8%	4.8%[57.1 µM]	-0.4	2.5%	?	6.6%[57.1 µM]
COc1ccc(-c2nsc3c(N4CCN(S(=O)(=O)c5ccccc5F)CC4)ncnc23)cc1	1.2%	17.4%	4.3	-6.7%	44.9%	33.8%
O=C(N/N=C/c1cc([N+](=O)[O-])ccc1Cl)c1cc(-c2ccccc2)nc2ccccc12	1.1%	-2.9%	0.6	3.0%	14.3%	6.8%
O=C(N/N=C/c1cccs1)c1cccnc1	1.3%	-3.1%	0.4	-25.0%	?	10.2%
CCc1nc(OCCN(C)C)c2oc3ccccc3c2n1	-0.6%	5.5%	1.0	-9.6%	35.2%	13.9%
Cc1ccccc1NC(=S)NC(C)C(c1ccccc1)N1CCN(C)CC1 (stereo not drawn)	13.1%	9.7%[57.1 µM]	2.9	1.8%	-0.2%	15.7%[57.1 µM]
C=CCNCC(=O)Nc1sc2c(c1C(=O)Nc1ccc(OC)cc1OC)CCC2	2.2%	3.9%	0.8	1.26µM*	0.447µM*	15.2%
COc1ccc(/C=N/NC(=O)c2cccnc2)c2ccccc12	-0.8%	-1.3%	0.9	-19.1%	1.26µM*	10.7%
COc1ccccc1N1CCN(C(=S)Nc2cccc(C)c2)CC1	4.4%	2.9%	-1.0	20µM*	5.01µM*	20.5%
CN(CC(=O)Nc1ccccc1Cl)C(=O)CCc1nc2ccccc2c(=O)[nH]1	·	3.4%[57.1 µM]	·	·	·	12.2%[57.1 µM]
Cn1c(O)c(N=NC(=S)Nc2ccccc2F)c2cc(S(=O)(=O)N3CCOCC3)ccc21	1.4%	-19.5%	-3.0	2µM*	0.316µM*	-26.1%
Cc1ccc(C(=O)NC(=S)NCCCN2CCOCC2)cc1	-1.5%	-0.4%[57.1 µM]	-0.2	-2.7%	17.8µM*	12.0%[57.1 µM]
CC(C)(C)c1ccc(-c2n[nH]c(=S)n2Cc2ccccc2)cc1	-2.2%	-2.1%	7.2	7.08µM*	2.24µM*	-2.0%
COCCNC(=O)c1ccc(Cn2c(SCC(=O)NC(C)C)nc3ccccc3c2=O)cc1	·	-7.5%[57.1 µM]	·	·	·	8.8%[57.1 µM]
Cc1cccc(Cn2ncc(Cl)c(Cl)c2=O)c1	1.6%	-7.2%	2.6	?	?	50.1µM*
Nc1c(Cl)ncnc1NCc1cccnc1	·	-10.0%	0.0	9.3%	-23.9%	1.4%
COc1ccc(NC(=O)CN2C(=O)COc3ccc(S(=O)(=O)N4CCCCC4)cc32)cc1OC	11.5%	3.0%	0.3	-1.9%	25.0%	25.1%
COc1ccc(NC(=O)c2nc3ccccc3s2)cc1	·	-3.2%	-15.6	?	-41.0%	18.4%
O=S(=O)(c1cccc(NC(=S)Nc2ccc(Br)cc2Cl)c1)N1CCOCC1	-1.0%	5.5%	-2.4	-6.6%	9.2%	17.8µM*
CN(C)c1ccc(/C=N/NC(=O)COc2ccccc2)cc1	-1.0%	32.4%	1.2	-2.3%	-1.4%	-7.7%
SMILES	GALK inhibitor	TrxR1 substrate	FBPA coupling cs	VP16 counter	RORgamma inh	TrxR1 inh
Cc1ccc(/C=C2/SC(=S)N(CCCC(=O)Nc3ccc(O)cc3)C2=O)cc1	0.7%	2.0%[57.1 µM]	1.9	?	0.398µM*	8.2%[57.1 µM]
O=C(/C=C/c1ccccc1)c1ccc(O)cc1	·	·	0.7	?	11.2µM*	·
COc1ccc(CCN2CCC(CNC(=O)c3cnn(-c4cccc(Cl)c4)c3C3CCN(C(=O)OC(C)(C)C)CC3)CC2)cc1	·	-5.3%	·	·	·	4.2%
Cc1cccc(OCCn2c(S(=O)(=O)O)nc3ccccc32)c1	0.0%	5.0%	18.9	-2.2%	17.8%	-2.3%
O=C(CCc1ccccc1)NNC(=S)NC(=O)c1ccc(Cl)cc1	-2.3%	3.7%	4.2	11.2µM*	12.6µM*	?
Cc1cccc(NC(=O)CSc2nc(COc3ccccc3)nc3ccccc23)c1C	6.6%	6.2%	4.9	-8.8%	15.1%	18.0%
COc1ccc2cc(C(=O)N/N=C/c3sc4ccccc4c3O)ccc2c1	·	-2.9%	-1.7	?	3.55µM*	-2.2%
CCOc1ccccc1OCCCC(=O)Nc1ccc(Cl)c(S(=O)(=O)N2CCOCC2)c1	·	-2.9%	·	·	·	20.1%
CCCCC1=CC2=CC(=O)C(C)(OC(=O)CC)C(=O)C2=CN1C1CCCC1 (stereo not drawn)	3.3%	-5.4%	-32.9*!	13.3%	-19.7%	13.2%
CCCCCCCC1(C)NC(=O)N(c2ccccc2)N1 (stereo not drawn)	-0.9%	1.7%	0.2	2.3%	11.4%	11.5%
Cc1cccc(C)c1NC(=O)C(c1ccc([N+](=O)[O-])cc1)N1CCCCC1 (stereo not drawn)	-1.8%	-12.8%	3.2	-3.2%	-4.0%	-11.0%
CCc1cc(C(=O)c2ccc(OC)cc2)c(NC(=O)CN2CCCCC2)s1	-3.4%	-6.0%	-0.4	-24.0%	7.08µM*	9.8%
C(=N\Nc1nc2ccccc2[nH]1)/c1ccc2c(c1)OCO2	-0.6%	-2.6%	-1.4	?	12.6µM*	-6.7%
Cn1c(CN2CCN(c3ccc(Cl)cc3)CC2)nc2ccccc21	3.4%	5.9%	0.4	?	6.31µM*	9.5%
O=C(Cn1[nH]c(=O)c2ccccc2c1=O)OCC(=O)c1ccc(F)c(F)c1	·	1.2%	·	·	·	15.8%
CS(=O)(=O)N1Cc2ccccc2CC1C(=O)OCC(=O)Nc1ccc2ccccc2c1 (stereo not drawn)	1.8%	-7.3%	2.1	0.2%	27.8%	4.3%
COc1ccc(NS(=O)(=O)c2ccc3c(c2)oc(=O)n3C)cc1Cl	0.0%	-1.2%	4.1	-3.0%	8.5%	11.0%
COc1cc(OC)c(NC(=O)Nc2ccccc2OCc2cc(=O)n3cc(C)ccc3n2)cc1Cl	·	-0.4%[57.1 µM]	·	·	·	20.7%[57.1 µM]
CCCCNc1cc(NC(C)=O)cc2cc(OC)c(OC)cc12	-0.9%	8.4%	-44.1*	2.8%	?	-19.7%
